# KCNH2 3.1 block: blocks the human KCNH2 3.1 channel isoform. 340,000 tested, 0.95% active. U2OS KCNH2 3.1, thallium flux FluxOr; hits give low values. activity change, % (tested at about 1.8 µM);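 active = maximum activity change below -70%; inconclusive = maximum activity change from -70% to -50%; inactive = maximum activity change above -50%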;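 note: thallium influx rate constant from kinetic fluorescence after stimulation buffer; % is set by controls: 0 for no effect and ±100 for the full control effect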
#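 Thallium flux via FluxOr fluorescence (Red40 quencher, 45 min loading) in U2OS cells virally expressing the KCNH2 3.1 isoform (1.77 x 10^8 /mL virus, overnight at 37 C). Rate constants from 2-min kinetic reads post-stimulation, normalised to positive and negative controls.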
# ClpP mod: qHTS Assay for Activators of ClpP. ATP-dependent Clp protease proteolytic subunit (Bacillus subtilis (strain 168)), P80244. purified B. subtilis ClpP, FRET peptide cleavage, 20 min. Potency, µM (doses to about 57.5 µM), inactives show at the top dose activity change, negative = active. 340,000 tested, 1.9% active; active = well fitted falling curve with a large enough effect; inconclusive = small, poorly fitted or top-dose-only effect; inactive = no such curve, though single readings can be large or run the other way; note: potency is the fitted concentration of half-maximal effect; the source files actives as falling curves though it sought activators and does not explain the sign; nearly all actives have a fitted effect of over 65% in size
#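 ClpP 10 microg/mL final, pH 8 Tris/KCl buffer with BSA, glycerol, Tween-20; compound pinned in; FRET-FV substrate; RT 20 min; Ex320/Em430; ΔFRET vs ADEP 5.8 microM, DMSO, no enzyme.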
# hERG WT inh: blocks the wildtype human KCNH2 potassium channel; Q12809; U2OS, BacMam KCNH2, thallium flux FluxOr; hits give low values; activity change, % at 1.84 µM; 340,000 tested, 0.37% active; AID 720551;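 active = maximum activity change below -70%; inconclusive = maximum activity change between -70% and -50%; inactive = maximum activity change above -50%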; note: % is set by controls: 0 for no effect and ±100 for the full control effect
#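 U2OS cells transduced with wild-type KCNH2 virus are loaded with FluxOr dye for 45 min, and thallium flux is measured in kinetic reads before and after stimulation buffer. Rate constants are normalized to DMSO controls.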
# p53 reactivator: restores transcriptional activity of mutant p53 | H1299 p53-A138V BP100-luciferase reporter, luminescence, 24 h | Potency, µM (titrated, usually from 92.2 µM), inactives show at the highest dose activity change, positive = activation, hits mostly activators | 320,000 tested, 0.063% active | AID 504706; active = well fitted activation curve with a large enough effect; inconclusive = small, poorly fitted or top-dose-only effect; inactive = no such curve, though single readings can be large or run the other way; note: potency is the fitted concentration of half-maximal effect; % of control where 0% means no effect; nearly all actives have a fitted effect of over 45% in size
#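 H1299 (p53-null), stable ts p53-A138V + BP100-Luc; 1000 cells/well, Opti-MEM/10% FBS; cpd 4 pt, 1:5; 24 h, 37 deg C, 5% CO2; detection reagent 10 min RT; luminescence.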
# TRPV1 agonist: activates the human vanilloid receptor TRPV1. activation, % at 8.33 µM. TRPV1-expressing cells, Fluo-8 calcium influx, agonist mode. 320,000 tested, 0.19% active; in the data active = activation above about 80%; inconclusive = between about 30% and that limit; note: 0% is about no effect
#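 TRPV1-expressing cells were cultured overnight at 35.5C and loaded with Fluo-8 calcium dye for 40 to 90 min at room temperature. After a 10 s baseline, compound was added and calcium influx was read kinetically for 3 min (ex 480/em 520 nm).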
# TRPV1 potentiator: potentiators of human vanilloid receptor 1 (TRPV1); AID 540277; potentiation, % at 8.33 µM; TRPV1-expressing cells, Fluo-8 calcium influx, capsaicin EC20 potentiation; 320,000 tested, 0.02% active; in the data active = potentiation above about 80%; inconclusive = between about 30% and that limit; note: 0% is about no effect
#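 Fluo-8 calcium influx in TRPV1-expressing cells, kinetic read (ex 480/em 520 nm). Compound added and read 3 min for agonist activity, followed by capsaicin at EC20 final and 2 min further read for enhancement.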
# Numbers without * were called inactive; u = inconclusive; x = no result given; ! = a repeat was not active. This is a sample that favours compounds with a hit; in the whole collection about 2.6% have one here.
SMILES,KCNH2 3.1 block,ClpP mod,hERG WT inh,p53 reactivator,TRPV1 agonist,TRPV1 potentiator
COc1ccc(CNC(=O)Nc2ccc3c(c2)c(=O)n(C)n3Cc2cccc(C(F)(F)F)c2)cc1,x,5%,x,x,x,x
COc1ccc(NC(=O)Cn2c(=O)n(Cc3ccc4c(c3)OCO4)c(=O)c3ccc(C(=O)NC4CCCCC4)cc32)cc1,x,-2%,x,x,x,x
Cc1ccc(NC(=O)CCc2c(C)nc3ncnn3c2C)cc1Cl,x,0%,x,x,x,x
CCCCCC1CC(CC(=O)Nc2ccc([N+](=O)[O-])cc2)OC1=O (stereo not drawn),-4,-1%,1,-1%,18,-1
CCN(C(=O)Cc1cccs1)c1nnc(-c2cc(OC)c(OC)c(OC)c2)s1,8,22µM*,5,-14%,19,-9
COc1cc(NC(=O)c2cccc3c2C(=O)N(C2CCCCC2)C3)cc(OC)c1,x,-25%,x,x,x,x
COc1cc2c(cc1NC(=O)Nc1ccc(C)cc1)oc1ccccc12,23,35µM*,-7,12%,15,-1
CCOC(=O)C(C)Sc1nc2c(c(=O)[nH]c(=O)n2C)n1Cc1ccc(Cl)cc1 (stereo not drawn),-91*,1%,u,-11%,11,1
CN1CCCCc2c1nc1c(c2N)CCCC1,2,25µM*,-14,-5%,-1,u
CCOC(=O)c1ccc(NC(=O)N2CCN(c3cccc(OC)c3)CC2)cc1,-13,x,-13,2%,99*,-20
CN(C(=O)CSc1ccccc1C(=O)O)C1CCCCC1,-9,1%,-9,1%,-3,3
Cc1ccc(NC(=O)Cn2c(=O)n(-c3ccccc3)c(=O)c3ccc(C(=O)NCc4ccc5c(c4)OCO5)cc32)cc1,x,15%,x,x,x,x
c1cncc(-c2nnc(C3CCCCC3)o2)c1,-80*,-1%,-2,11%,-1,5
OC1(c2ccc(Cl)cc2)CCN(Cc2cn[nH]c2-c2ccccc2)CC1,-87*,x,u,-4%,5,5
Cc1ccccc1Cc1c(C)nc2c(C(=O)NCc3ccco3)cnn2c1C,2,32µM*,9,-19%,16,-12
Cc1sc2ncnc(N3CCN(CCOc4ccc(Cl)cc4)CC3)c2c1C,-79*,-3%,-21,-4%,5,5
Cc1ccc(-c2nc3ccccn3c2C=O)cc1,-17,-7%,x,7%,5,-7
Brc1cccc[n+]1Cc1ccc(C[n+]2ccccc2Br)cc1,x,-3%,x,x,x,x
COc1cccc(C(=O)C2CCCN(C/C=C/c3ccccc3OC)C2)c1 (stereo not drawn),-10,x,9,0%,7,23
Cc1cc2ccccc2n2c(SCC(=O)Nc3cccc(C(F)(F)F)c3)nnc12,x,-6%,x,x,x,x
N#Cc1nc(-c2ccc(COc3ccccc3)o2)oc1N1CCN(c2ccccc2)CC1,x,16µM*,x,x,x,x
O=C(NCCC1=CCCCC1)c1ccc(Cl)c(S(=O)(=O)N2CCCCC2)c1,14,-5%,12,3%,u,-1
Cc1nc2c(sc(=S)n2Cc2ccco2)c(=O)n1CC(=O)Nc1ccc(F)cc1,-87*,0%,21,-10%,1,-3
C=CCc1cccc2cc(C(=O)NNC(=O)c3ccncc3)c(=O)oc12,14,x,5,-2%,81*,-10
COc1ccccc1N(C)S(=O)(=O)c1ccc(C(=O)NCC(c2ccco2)N2CCCCC2)cc1 (stereo not drawn),-94*,-1%,4,x,x,x
SMILES,KCNH2 3.1 block,ClpP mod,hERG WT inh,p53 reactivator,TRPV1 agonist,TRPV1 potentiator
S=Cc1ccc(/C=C/c2ccnc3ccccc23)cc1,x,-3%,x,x,x,x
Cc1cc(NC(=O)C(C)(C)Oc2ccc(Cl)cc2)cc(-c2nc3ncccc3o2)c1O,x,-1%,x,x,x,x
COc1ccc(-c2cc([C@H]3[C@H]4C=CC[C@@H](C)[C@@H]4C(=O)N3Cc3ccccc3)ccc2F)cc1OC,16,32µM*,0,9%,-4,24
COc1ccc(N2C(=O)c3cccc4cccc(c34)C2=O)cc1,10,0%,-15,x,0,0
CCOC(=O)Cn1c(C)nc2c(C(=O)OCC)sc(C)c2c1=O,7,32µM*,2,-4%,-2,14
COC(=O)[C@@]12C[C@@H](CC(=O)N3CCC(c4ccccc4)CC3)C(=O)N(Cc3ccco3)C1=CCC(C)(C)C2,x,-4%,x,x,x,x
c1ccc(CN2CCN(c3ncnc4c3[nH]c3ccccc34)CC2)cc1,-25,u,-18,-6%,80*,-34
Cc1ccc2c(c1)c1ncnc(N3CCN(c4ccccc4)CC3)c1n2C,-8,32µM*,-6,7%,4,3
COc1cc(NS(=O)(=O)c2ccc3[nH]c(=O)oc3c2)cc(OC)c1,-71*,x,20,1%,-5,1
Cc1ccc(NC(=O)CSc2ccc(C(N)=O)cc2[N+](=O)[O-])cc1,-2,-1%,-1,u,10,6
CCCCN1C(=O)c2ccc(C(=O)Nc3cccc(C)c3C)cc2C1=O,12,-7%,17,2%,u,-6
Cc1ccc(NC(=O)COC(=O)c2ccccc2OCC(=O)N(C)C)cc1,x,-7%,x,x,x,x
O=c1oc2c(F)cc(F)cc2cc1S(=O)(=O)c1ccc(F)cc1,x,22µM*,x,x,x,x
COc1ccc(-n2nc3c(c2NC(=O)C(C)Oc2ccccc2)CS(=O)C3)cc1 (stereo not drawn),7,32µM*,0,0%,-3,13
Cc1cccc(C)c1N1C(=O)c2ccccc2NC(=O)C1C(=O)NCC(C)C (stereo not drawn),x,-2%,x,x,x,x
O=C(Nc1cccc(-c2cn3ccccc3n2)c1)C1CC1,-13,28µM*,-2,5%,-4,u
O=C(COc1ccc2ccccc2c1)Nc1ccc(O)c(-c2nc3ccccc3o2)c1,x,-4%,x,x,x,x
Cn1cc(/C=C(\NC(=O)c2ccccc2)C(=O)NCCCn2ccnc2)c2ccccc21,-5,-2%,0,x,x,x
CCN1CCN(CCNC(=O)CSCc2nc(-c3ccc(OC)c(OC)c3)oc2C)CC1,14,-23%,5,0%,-1,3
O=C(NCC(=O)N1CCN(c2ncccn2)CC1)c1ccc(F)cc1,29,14µM*,-15,u,-3,4
COc1ccccc1Nc1nc(C)cc(C)n1,26,18µM*,-8,24%,1,22
N#Cc1ccccc1S(=O)(=O)N1CCN(C(=O)CN2CCCSc3ccccc32)CC1,-11,0%,-6,10%,3,-13
COc1cccc(OC)c1-c1nnc(-c2cn(C)c3ccccc23)o1,-5,11µM*,0,-4%,6,-3
COc1ccc(Br)cc1C(=O)Nc1ccccc1N1CCN(C(=O)c2ccccc2)CC1,17,x,-85*,-6%,1,14

# From PubChem
